Experimental findings from PubChem BioAssay are described below.

Test [1] has as its system Hepatitis C virus NS3 helicase. As to the kind of experiment: blockers of NS3h binding to ssDNA – biochemical, fluorescence polarization, LOPAC1280 library, primary screen (AID 687035; in the data active = inhibition above about 37%). The settings on record: Purified HCV NS3 helicase, Cy5-dT15 ssDNA binding fluorescence polarization; stronger effect = higher value; concentration not given here. (In fluorescence polarisation assays a small probe gives low polarisation when free and higher when bound to something large.)

The nature of test [2]: Wnt pathway potentiators raising nuclear beta-catenin – imaging, WNT3A-conditioned medium, mouse C2C12, NPC library, primary screen (AID 1117326; in the data active = nuclear beta-catenin stimulation mostly above about 4.2%, no sharp cut-off; inactive = mostly below about 10%). The settings on record: stronger effect = higher value.
Test [3] is described as follows: stimulators of insulin release from INS-1E, primary screen, cell-based, 5 mM glucose, NPC library (AID 1117329;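 active = compound raises insulin release from rat beta cells at 5 mM glucose, no numeric limit stated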). Particulars: rat INS-1E insulin secretion, at 10 µM, stronger effect = higher value.
A short description of test [4]: growth inhibition of GSK3B-pretreated HCT116 cells – cell-based, CellTiter-Glo, 0.2 to 20 µM (AID 1117336;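 active = compounds lowering colon cancer cell viability after pretreatment blocking the GSK3B kinase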). Particulars: HCT116 viability after GSK3B inhibitor, at 20 µM, stronger effect = higher value.
Test [5] can be described thus: inhibition of endothelial tube formation, primary screen, imaging, VEGF stimulated, CD31 staining, tube area, NPC library (AID 1117340;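 active = compound that reduces growth-factor-driven endothelial tube area in a mixed cell culture, no cutoff stated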). The settings on record: VEGF-stimulated ADSC/ECFC co-culture, at 10 µM, stronger effect = higher value.
A short description of test [6]: GLP1 release stimulators, primary, NCI-H716, NPC library (AID 1117341;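 active = compound raises GLP1 secretion from the human gut endocrine cells, with no numeric limit stated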). Particulars: NCI-H716 cells, at 10 µM, stronger effect = higher value.
Test [7] in a line: HCT116 colon cancer cell growth inhibition, primary screen, CellTiter-Glo luminescence, NPC library (AID 1117342;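 active = compounds that lower survival of HCT116 colon cancer cells in the luminescence readout, no numeric limit stated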). Particulars: at 20 µM (top of the series).
Test [8] can be described thus: reduced SW480 viability measured with CellTiter-Glo, NPC library, primary (AID 1117343;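 active = compounds that lower viability of the colon cancer cells in the luminescence readout, with no numeric limit stated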). Particulars: CellTiter-Glo luminescence; at 20 µM (top of the series). (In general: Cellular ATP, detected with luciferase, serves as a proxy for viable cell number.)
Test [9] in a line: NPC library primary testing for decreased DLD-1 cell viability via CellTiter-Glo (AID 1117346;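 active = compounds that lower survival of DLD-1 colon cancer cells in the luminescence readout, no cutoff given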). The settings on record: DLD-1 viability, CellTiter-Glo luminescence; at 20 µM (top of the series).
The nature of test [10]: viability loss with induced miR-34 in A549 – imaging, A549 dox-inducible miR-34, nuclei and caspase counts, primary screen (AID 1347080). Particulars: A549 miR-34 inducible, Hoechst nuclei count, 48 h.
Test [11] in a line: galactose survival enhancers in mitochondrial complex I cybrids – cell-based, galactose medium, ATP luminescence, primary screen (AID 1645843;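 active = z-score of at least 1.8 in each of two replicates, scored against plate mean and spread of sample wells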;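 also: positive z means more ATP and so rescue of galactose-driven cybrid death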). Particulars: complex I mutant cybrid cells, 72 h, stronger effect = higher value.
A short description of test [12]: MELAS cybrid and Rieske KO viability enhancers – cell-based, MELAS cybrids, Rieske KO mouse fibroblasts, CellTiter-Glo, primary screen (AID 1508586;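 active = mean z-score across replicates of 1.96 or higher in either the MELAS or the Rieske mutant cell line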;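 also: z relative to plate mean and SD of compound and empty wells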). The settings on record: low glucose.
Test [13] concerns the target NAD(+) hydrolase SARM1 (Homo sapiens) (UniProt Q6SZW1). As to the kind of experiment: blocking NAD cleavage by SARM1 SAM-TIR – cell lysate, NAD-Glo luminescence (AID 1508614;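 active = compound whose remaining NAD level is above about 45 nM, limit read from the data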;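 also: higher remaining NAD means stronger inhibition of SARM1 NADase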). Particulars: SAM-TIR HEK293T lysate NADase, at 1 µM, stronger effect = higher value.
A short description of test [14]: compounds altering viability of human ES cells (AID 493140; call rule not given here;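 also: cells exposed to compounds for four days before counting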). Particulars: human embryonic stem cell survival screen; stronger effect = higher value.
Test [15] can be described thus: P. berghei load reduction in hepatocytes – cell-based, HepG2, luciferase luminescence, HepG2 viability, primary screen (AID 624349; in the data active = parasite load remaining mostly below about 12%, no sharp cut-off; inactive = mostly above about 10%;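 also: 100% = mean of DMSO negative control wells on the same plate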). The settings on record: P. berghei liver stage in HepG2, luciferase luminescence, concentration not given here; parasite load remaining: stronger effect = lower value; viability: measured here: HepG2 viability without parasites.
Where [16] appears, read: measured here: relative caspase fold change +Dox/-Dox.
Setting [17] is: measured here: total cells with miR-34 induction, stronger effect = lower value.
The mark [18] stands for this setting: measured here: total cells without miR-34 induction.
Where [19] appears, read: MELAS cybrid survival, CellTiter-Glo 48 h, stronger effect = higher value.
The mark [20] stands for this setting: Rieske KO mouse fibroblast survival, CellTiter-Glo 72 h.

“And” between values parts separate entries of the source, which are not always exact repeats. Equal values may be shown once. The source made the active and inactive calls.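 The calls were made as follows, unless noted: active = compounds whose cell count with miR-34 switched on is under 0.7 times the count with it off; inactive = the rest.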

NAD(+) hydrolase SARM1 (Homo sapiens), sequence (Q6SZW1 whole entry, looked up): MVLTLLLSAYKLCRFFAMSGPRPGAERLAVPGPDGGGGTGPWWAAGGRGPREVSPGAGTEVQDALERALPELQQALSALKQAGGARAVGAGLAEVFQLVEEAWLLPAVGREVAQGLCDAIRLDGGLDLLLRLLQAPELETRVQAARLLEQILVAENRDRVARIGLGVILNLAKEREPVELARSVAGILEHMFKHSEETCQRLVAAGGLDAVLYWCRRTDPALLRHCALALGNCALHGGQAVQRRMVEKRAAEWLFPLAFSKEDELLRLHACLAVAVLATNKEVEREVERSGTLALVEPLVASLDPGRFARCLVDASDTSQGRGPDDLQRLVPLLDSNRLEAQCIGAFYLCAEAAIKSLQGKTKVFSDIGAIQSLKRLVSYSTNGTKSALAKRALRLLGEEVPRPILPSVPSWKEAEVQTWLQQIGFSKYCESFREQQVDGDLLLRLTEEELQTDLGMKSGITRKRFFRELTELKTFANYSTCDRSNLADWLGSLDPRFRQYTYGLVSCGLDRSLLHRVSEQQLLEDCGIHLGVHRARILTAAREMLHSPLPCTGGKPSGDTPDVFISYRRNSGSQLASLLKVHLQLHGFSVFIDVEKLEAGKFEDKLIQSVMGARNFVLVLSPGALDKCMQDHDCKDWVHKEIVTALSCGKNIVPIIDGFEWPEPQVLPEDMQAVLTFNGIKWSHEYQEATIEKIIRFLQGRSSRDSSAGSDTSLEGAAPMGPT

In the case of `Cc1ncsc1CCCl`, in [1], the inhibition is -2% (inactive). Further, the nuclear beta-catenin stimulation is 1% (inactive) in [2] (at 10 µM) and 2.4% in test [2] (stimulation, at 2 µM). Besides, in [3], the insulin secretion stimulation is -0.8% (inactive). The viability decrease in test [4] was -208% (inactive). The tube area decrease in [5] was -22% (inactive). For the same compound, the GLP1 secretion stimulation in [6] was -0.4% (inactive). Besides, the inhibition of viability in test [7] is -3.1% (inactive). Besides, the viability decrease (inhibition) in test [8] is 43.8% (inactive); in [9], 72.4% (active). The fold change in test [10] (stronger effect = lower value) is 0.959 (inactive) and 0.961 (inactive); in test [10] (setting [16]) it was 0.758 and 0.938. Also, the cell count in test [10] (setting [17]) was 9720 and 8120; in test [10] (setting [18]) it was 10100 and 8450. In addition, the z-score in [11] was 0.7 (inactive) and 0.075 (inactive).
Turning to `C[C@]12CC[C@@H]3c4ccc(OC(=O)N(CCCl)CCCl)cc4CC[C@H]3[C@@H]1CC[C@@H]2O`, the nuclear beta-catenin stimulation in test [2] (at 10 µM) was -1.2% (inactive); in test [2] (stimulation, at 2 µM), 0.4%. The insulin secretion stimulation in test [3] was -0.9% (inactive). Also, the viability decrease in [4] was 18.1% (inactive). In addition, in [5], the tube area decrease is 2.8% (inactive). In addition, the GLP1 secretion stimulation in [6] was 2.6% (inactive). Besides, the inhibition of viability in [7] is -23.1% (inactive). Besides, the results for the viability decrease (inhibition) in test [8] and in test [9] were 56.7% (active) and 23.4% (inactive), respectively. Moreover, the z-score in test [12] (setting [19]) was -1.9 (inactive); in test [12] (setting [20]), 0.249. The remaining NAD in [13] was 10 nM (inactive).
As to `CCN[C@@H](C)Cc1cccc(C(F)(F)F)c1`, the nuclear beta-catenin stimulation in test [2] (at 10 µM) was 3% (inactive); in test [2] (stimulation, at 2 µM) it was 2.2%. The insulin secretion stimulation in test [3] was 8.8% (inactive). Moreover, the viability decrease in test [4] was -3.65% (inactive). For the same compound, the tube area decrease in [5] is 29.2% (active). The GLP1 secretion stimulation in test [6] is 1.3% (inactive). Moreover, the inhibition of viability in test [7] is -3.9% (inactive). In addition, the viability decrease (inhibition) in test [8] is 17.9% (inactive); in [9], -6.6% (inactive). For the same compound, the z-score in [12] (setting [19]) was -1.11 (inactive); in test [12] (setting [20]), 0.177.
Take `CCC1(c2cccc(O)c2)CCCCN(C)C1` (centres undefined): the survival in test [14] is 2.75 (inactive). Moreover, the parasite load remaining in test [15] is 114% (inactive). In addition, in test [15], the viability was 77.7%. In addition, the nuclear beta-catenin stimulation was -0.6% (inactive) in test [2] (at 10 µM) and -0.3% in [2] (stimulation, at 2 µM). In addition, the insulin secretion stimulation in test [3] is 19.8% (inactive). For the same compound, in test [4], the viability decrease was 10.8% (inactive). Also, in test [5], the tube area decrease is -4.7% (inactive). For the same compound, in test [6], the GLP1 secretion stimulation was 1.4% (inactive). The inhibition of viability in [7] was -13.6% (inactive). The values for the viability decrease (inhibition) in test [8] and in test [9] were 57% (active) and 13.3% (inactive), respectively. Also, the fold change in test [10] (stronger effect = lower value) was 0.914 (inactive) and 0.925 (inactive); in [10] (setting [16]), 0.54 and 0.493. Besides, the cell count was 8800 and 7600 in test [10] (setting [17]); 9630 and 8210 in test [10] (setting [18]). Also, the z-score in test [12] (setting [19]) was -0.204 (inactive) and -0.911 (inactive); in [12] (setting [20]), -0.179 and 0.197.
In the case of `Clc1ccc(CCC(Cn2ccnc2)Sc2c(Cl)cccc2Cl)cc1` (centres undefined), in test [14], the survival is 15 (inactive). Further, the parasite load remaining in test [15] is 5.94% (inactive) and 63.9% (inactive). In test [15], the viability was 103% and 82.5%. Besides, the nuclear beta-catenin stimulation was 15.6% (inactive) in test [2] (at 10 µM) and 4.3% in test [2] (stimulation, at 2 µM). The insulin secretion stimulation in test [3] is -0.2% (inactive). Besides, the viability decrease in test [4] is 101% (active). In addition, the tube area decrease in test [5] was 109% (active). In addition, the GLP1 secretion stimulation in test [6] is 20.8% (active). For the same compound, the inhibition of viability in test [7] is 101% (active). For the same compound, the viability decrease (inhibition) was 123% (active) in [8] and 103% (active) in [9]. Besides, the fold change is 0.969 (inactive) and 0.821 (inactive) and 0.887 (inactive) in test [10] (stronger effect = lower value); 0.807 and 1.54 and 0.572 in test [10] (setting [16]). For the same compound, the cell count was 5090 and 6860 and 7040 in test [10] (setting [17]); 5260 and 8350 and 7940 in test [10] (setting [18]). Also, the z-score in test [12] (setting [19]) is 0.075 (inactive) and -0.442 (inactive); in [12] (setting [20]), -0.608 and 0.109.

What is called inhibition is the drop in the measured response relative to a control, in per cent. In general, viability refers to a read-out of living cells in per cent, often relative to untreated cells.
